Screens from PubChem BioAssay.
p97 ATPase inh = inhibitors of human p97 ATPase, primary screen, biochemical; Transitional endoplasmic reticulum ATPase (Homo sapiens), P55072; actives 0.42% (n = 220,000); recombinant p97 ATPase, Kinase-Glo ATP luminescence, 3 h; inhibition, % at 8 µM; AID 1481, 2009; in the data active = inhibition above about 15%
DTT redox prof = compounds producing H2O2 with reducing agent – biochemical, NIH compound library profiling, artefact control for MLSCN library redox annotation, primary screen. activation, % at 10 µM. DTT-dependent redox cycling H2O2, phenol red/HRP absorbance; 100% = 100 µM peroxide control, 0% = buffer. AID 878, 2007. actives 0.03% (n = 200,000);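 active = activation of at least 50% relative to the plate's high and low controls in the primary single-dose screen; inactive = activation below 50%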;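 note: compound incubated with DTT at 0.8 mM final as the reducing agent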
Wee1 degr inh = Wee1 degradation inhibitors, primary screen, cell-based, HeLa, Wee1K328M-luciferase, luminescence; HeLa Luc-Wee1K328M stability; 100% = proteasome inhibitor MG132 effect; reporter increase, % at 5 µM; Wee1-like protein kinase (Homo sapiens), P30291; actives 1.2% (n = 220,000); AID 1321, 2008;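 active = activation above the mean of all tested compounds plus 3 SD, set per screening run, cut at about 8.8% in these data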;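 note: cells exposed to compound for 20 h before luminescence read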
Hsp70 act = Hsp70 transcriptional activators, primary screen, cell-based, HeLa, Hsp70 promoter luciferase, luminescence, 10 µM | actives 0.04% (n = 200,000) | activation, % at 10 µM | HeLa Hsp70 promoter luciferase reporter; scaled: vehicle 0, proteasome-inhibitor control 100%;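 active = activation above the mean across all tested compounds plus 3 SD, cutoff set per campaign, cut at about 5.5% in these data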
HSV augment = enhancers of HSV replication in host cells, fold increase, host cell viability; HSV replication augmentation in cells; maximum fold increase; AID 1956, 2009; actives 0.005% (n = 220,000); in the data active = maximum fold increase above about 1.5; inconclusive = no clear call, values can overlap the other calls; tested in PC3 cells
Wee1 degr conf = Wee1 degradation inhibitors, confirmation, cell-based, HeLa, Wee1K328M-luciferase, luminescence, triplicate; AID 1410, 2008; shares compounds with Wee1 degr inh; HeLa Luc-Wee1K328M degradation; vehicle 0%, proteasome-blocked wells 100%; actives 4% (n = 1,100); activation, % at 5 µM; in the data active = activation above about 8.9%
A number is an active result; n = inactive; u = inconclusive; x = not tested or not shown. Most compounds without a hit are left out; they make up all but 1.6% or so of the library.

SMILES	p97 ATPase inh	DTT redox prof	Wee1 degr inh	Hsp70 act	HSV augment	Wee1 degr conf
COc1ccc(S(=O)(=O)NCCC(=O)NC(C)c2ccccc2)cc1 (configuration not stated)	n	n	n	n	n	x
COc1ccc([C@H]2/C=C\CN(C(=O)c3ccccc3)[C@@H](C)C(=O)N2Cc2ccc(F)cc2)cc1	x	x	x	x	n	x
O=C(CSc1nc(-c2ccco2)cc(C(F)(F)F)n1)N1CCSCC1	n	n	12.2	n	n	n
CC(=O)c1ccc(OCC(=O)c2cc(C)n(-c3ccc4c(c3)OCO4)c2C)cc1	n	n	15	n	n	n
c1ccc2oc(-c3csc(NCC4CCCO4)n3)cc2c1 (configuration not stated)	n	n	n	n	n	x
CCOC(=O)c1cn[nH]c1NC(=S)Nc1ccc(OC)cc1	n	x	12.5	x	n	n
Cc1ccc(NC(=O)c2ccc([N+](=O)[O-])o2)c(C)c1	n	n	n	n	n	x
O=C(NCc1ccco1)c1n[nH]c(=O)c2ccccc12	n	n	n	n	n	x
Nc1[nH]c(N=NC(=O)c2ccccc2O)c2ccccc12	n	n	14.2	n	x	n
CN(C)c1ccc(C(CNS(=O)(=O)c2ccc(F)c(F)c2)c2c[nH]c3ccccc23)cc1 (configuration not stated)	n	n	11.5	n	n	n
COc1cc(C)ccc1OCCCCOc1ccccc1C(C)=O	n	n	16	n	n	n
Cn1c(=O)c(N=O)c(N)n(Cc2ccccc2)c1=S	x	x	x	x	n	x
O=C(N/N=C/C1=Cc2ccccc2OC1)c1ccncc1	n	x	13	x	n	n
O=C(CN(Cc1ccccc1)C(=O)CCC(=O)Nc1ccccn1)NCc1ccco1	n	n	12	n	n	n
CC(=O)c1cc(C(=O)N2CCc3c([nH]c4ccccc34)C2CC(C)C)[nH]n1 (configuration not stated)	n	n	n	n	n	x
Cc1ccc(C(C(=O)NCc2ccco2)N(C(=O)CNC(=O)c2cccs2)c2c(C)cccc2C)cc1 (configuration not stated)	n	n	n	n	n	x
O=C(NCc1cccs1)C1CCC(CNS(=O)(=O)c2ccccc2)CC1 (configuration not stated)	n	n	12.1	n	n	n
Cc1cc(C(=O)NCc2ccc(S(N)(=O)=O)cc2)c(C)o1	n	n	n	n	n	x
CC(=O)CC(=O)Nc1nc(C)cc(C)n1	n	n	n	n	n	x
O=C(CC1(O)C(=O)Nc2cc(Cl)cc(Cl)c21)c1ccncc1 (configuration not stated)	n	n	n	n	n	x
COc1ccc(C2c3ccc(O)cc3Oc3ncn4nc(-c5ccccn5)nc4c32)cc1 (configuration not stated)	n	x	11	x	n	n
CC(=O)c1sc(NC(=O)c2ccc(F)cc2)nc1-c1ccccc1	n	n	n	n	n	x
CC1(C)Cc2c(C#N)c(N3CCN(C(=O)c4ccccc4)CC3)nc(-c3ccco3)c2CS1	n	n	15	n	n	n
BrC(/C=N/N1CCN(Cc2ccccc2)CC1)=C/c1ccccc1	n	x	23	x	n	n
C=CCn1c(SCC(=O)Nc2cc(C)ccc2OC)nnc1-c1ccco1	n	n	15	n	n	n
SMILES	p97 ATPase inh	DTT redox prof	Wee1 degr inh	Hsp70 act	HSV augment	Wee1 degr conf
O=C(NCc1ccc2c(c1)OCO2)c1ccc2c(c1)OCO2	n	x	16	x	n	n
CCN1CCN(c2ncnc3c2cnn3-c2ccc(Cl)cc2)CC1	x	x	x	x	n	x
CCOC(=O)c1c(CSc2ccccc2)n(C)c2cc(Br)c(OCC(O)CNC(CO)(CO)CO)cc12 (configuration not stated)	n	n	11	n	n	n
CNC(=O)c1cc2c(s1)CCCCCC2	n	n	n	n	n	x
CCCC(=O)Nc1cccc(Oc2nc(C)cc(C)c2C#N)c1	n	n	n	n	n	x
COc1ccc(CN(CC(=O)NCc2ccco2)C(=O)CCC(=O)Nc2ccccn2)cc1	n	n	n	n	n	x
Cc1cc(/C=C(\C#N)C(=O)NC2CCCCCC2)c(C)n1C	n	n	28.2	n	n	n
BrC(=C\c1ccccc1)/C=N/N1CCN(Cc2ccccc2)CC1	n	n	n	n	n	x
CCC(=O)Nc1ccc(-c2cc3ccccc3oc2=O)cc1	n	n	22	n	n	n
O=C(O)CC(CC(=O)Nc1ccc(N2CCOCC2)cc1)c1ccccc1 (configuration not stated)	n	x	n	x	n	x
COc1ccc(Cn2c(-c3ccco3)nc3c(c(=O)c4ccccc4n3C)c2=O)cc1	n	x	n	x	n	x
O=C(NCCSc1ccccc1)c1ccc(CN2CCOCC2)cc1	n	x	15	x	n	n
Cc1cc(N/N=C/c2ccc(F)cc2)nc(NCc2ccccc2)n1	n	x	12	x	n	n
O=C(Nc1ncc(Br)s1)C(Cc1ccccc1)n1cccc1 (configuration not stated)	n	n	n	n	n	x
CC1CC(C)CN(CC(=O)NC(c2ccccc2)c2ccccc2)C1 (configuration not stated)	n	n	12.5	n	n	n
COc1ccc2[nH]c(S(=O)Cc3ncc(C)c(OC)c3C)nc2c1 (configuration not stated)	x	x	x	x	n	x
CCCS(=O)(=O)N1CCN(S(=O)(=O)c2ccccc2[N+](=O)[O-])CC1	n	n	11	n	n	n
COc1ccc(C(=O)c2no[n+]([O-])c2C(=O)c2ccc(OC)cc2)cc1	n	n	n	n	n	x
CC(C)CCN1CCN(Cc2cccn2-c2cccnc2)CC1CCO (configuration not stated)	n	n	n	n	n	x
Cc1ccccc1OCC(=O)OCn1nnc2ccccc2c1=O	n	x	13	x	n	n
Cc1ccc(S(=O)(=O)n2nccc2-c2c(-c3ccccc3)noc2C)cc1	n	x	n	x	n	x
CC(=O)c1sc(NC(=O)c2ccccc2F)nc1-c1ccccc1	n	n	14	n	n	n
O=C(C1CC1)N1CCc2cc(S(=O)(=O)N3CCOCC3)ccc21	n	n	n	n	n	x
CC(C)(C)c1ccc(C(=O)Nc2ccc(F)cc2)s1	n	x	12	x	n	n
